High-throughput results: PubChem, several laboratories
A selection: hits, their analogues and other compounds. The true share with any hit is near 3.3%.
BoNT-A LC inh2 – blocks Botulinum neurotoxin A light chain protease | 360,000 compounds, 0.17% hits | inhibition, % at 10 µM | multiplex microsphere protease substrate cleavage, flow cytometry; also: plate controls were buffer without enzyme for full effect and enzyme alone for no effect
Anthrax LF prot – inhibitors of Bacillus anthracis lethal factor protease; P15917; multiplex microsphere protease cleavage assay, LF; inhibition, % at 10 µM; 360,000 compounds, 0.12% hits; also: plate controls were buffer without enzyme for full effect and enzyme alone for no effect
Bead autofluor – flagged as autofluorescent in microsphere protease counterscreen. compound autofluorescence counterscreen, microsphere flow cytometry; hits give high values. fluorescence intensity (test concentration not listed). 360,000 compounds, 3.1% hits. AID 624483; in the data active = fluorescence intensity above about 16000; inconclusive = no clear call, values can overlap the other calls
SSB-PriA inh – blocks PriA binding to SSB C-terminal tail; AlphaScreen SSBct-PriA binding, biotinylated peptide; inhibition, % at 33 µM; 430,000 compounds, 0.6% hits; in the data active = inhibition mostly above about 37%, no sharp cut-off; inactive = mostly below about 20%;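 also: plate controls were negative control peptide for no effect and reference peptide for full effect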
MazF activator – MazEF (E. coli) toxin RNase activation | P0AE70 | FAM/BHQ RNA-DNA oligo cleavage fluorescence, 5 h | activation, % at 20 µM | 350,000 compounds, 0.32% hits | AID 504720; in the data active = activation above about 50%
Target sequence (P0AE70 whole entry, looked up): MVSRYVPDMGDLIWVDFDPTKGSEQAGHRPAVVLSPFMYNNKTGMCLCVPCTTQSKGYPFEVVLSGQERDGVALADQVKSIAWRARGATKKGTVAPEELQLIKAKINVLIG
BoNT F protease – inhibitors of Botulinum neurotoxin F light chain protease | Multiplex microsphere protease cleavage assay, flow cytometry | inhibition, % at 10 µM | 360,000 compounds, 0.22% hits | AID 588497; in the data active = inhibition above about 35%, passing the limit was not always enough; inconclusive = no clear call, values can overlap the other calls; also: plate controls were buffer without enzyme for full effect and enzyme alone for no effect
The depositor's hits bear a star; ? = inconclusive; · = no result shown; ! = not confirmed by another sample. Rule as the data show it, unless noted: active = inhibition above about 30%; inconclusive = no clear call, values can overlap the other calls; inactive = below that.

SMILES	BoNT-A LC inh2	Anthrax LF prot	Bead autofluor	SSB-PriA inh	MazF activator	BoNT F protease
Cc1cc(C(=O)NCc2ccco2)cs1	0	-1	9797	-13	-7	-4
CCOC(=O)c1nn(-c2ccc(OCC)cc2)c2nc(CC(C)C)c(C#N)c(=O)n12	-2	-3	16776*	-9	-4	-4
COc1ccc(NC(=O)CN(C)S(=O)(=O)c2ccccc2)c([N+](=O)[O-])c1	0	-6	10806	-6	263*	4
COc1ccc(S(=O)(=O)NCc2ccco2)cc1-c1nnc2c3ccccc3c(C)nn12	7	-5	20211*	2	9	6
CCOC(=O)N1CCC(Nc2cc(C)nc3c(-c4ccccc4OC)c(C)nn23)CC1	0	11	5935	104*	-14	10
O=C(Nc1ccc2c(c1)CN(S(=O)(=O)c1ccccc1)CC2)c1cccc2ccccc12	·	·	·	-5	·	·
C=CCNC(=O)CCNS(=O)(=O)c1ccc(Br)cc1	2	-5	22875*	-8	-5	0
COc1cc(/C=C2\SC(=S)N(CC(=O)Nc3ccccn3)C2=O)cc(OC)c1OC	39*	24	2410	22	-37	19
Cc1cc(C2C(C#N)=C(N)OC3=C2C(=O)CCC3)c(C)s1 (centres undefined)	-1	0	3420	-5	2	-8
CCC(CC)c1nn2c(N)c(C=C3C(C)=Nc4ccccc43)c(=O)nc2s1	·	·	·	5	·	·
CC(=O)c1cccc(OCC(O)CN2CC=C(c3ccccc3)CC2)c1 (centres undefined)	?	3	19622*	5	-3	5
O=C(NCCCn1ccnc1)c1ccco1	-4	-4	24362*	-6	2	-6
O=C1CCc2cc(NC(=O)c3ccc(-c4ccsc4)cc3)ccc2N1	·	·	·	-31	·	·
CS(=O)(=O)Nc1ccc(N2CCCCC2=O)cc1	·	·	·	-13	·	·
O=C(NCCC1=CCCCC1)c1cn(C[C@H](O)c2ccccc2F)nn1	·	·	·	-8	·	·
CCCCCCOc1ccc(C(=O)n2cnc(N)n2)cc1	2	1	21741*	-23	-4	-2
COC(=O)c1ccc(OCC2c3cc(OC)c(OC)cc3CCN2C(=O)c2ccco2)cc1 (centres undefined)	3	-8	19776*	-11	-14	4
COc1ccc(C(=O)CN2CCCCC2)cc1	0	-2	4106	47*	-4	6
Nc1c(NC2CCCCC2)c2ccccc2oc1=O	3	-1	22176*	50*!	-5	2
COc1ccc(N(CC(=O)N2CCc3ccccc32)S(=O)(=O)c2c(C)n[nH]c2C)cc1	?	-23	17257*	-18	14	12
COc1cc(=O)[nH]c(SCc2c(F)c(F)c(F)c(F)c2F)n1	2	2	18910*	-15	-1	3
O=C(CCSc1nnc2ccccn12)Nc1ccc(F)cc1	0	1	23399*	-14	-17	2
COc1ccc(-n2nc(C(=O)NCC(=O)N3CCN(c4ccccn4)CC3)c3ccccc3c2=O)cc1	?	-2	22175*	-8	6	0
COc1ccc(OC)c(NC(=O)CSc2nc3ccccc3c(=O)n2CCNC(C)=O)c1	-3	1	20543*	-8	-4	-4
C=C(C)CSc1nnc([C@@H](NC(=O)OC(C)(C)C)C(C)CC)o1 (some centres undefined)	?	-1	20796*	-9	-21	5
SMILES	BoNT-A LC inh2	Anthrax LF prot	Bead autofluor	SSB-PriA inh	MazF activator	BoNT F protease
COc1cccc(NC(=O)c2cc(-c3cccnc3)nc3c(Cl)cccc23)c1	2	-2	15951	-10	2	1
CC(C)CCNC(=O)c1c(N)n(Cc2ccc3c(c2)OCO3)c2nc3ccccc3nc12	21	5	10113	17	-2	1
C=CCN(c1ccccc1)S(=O)(=O)c1cccc(C(=O)NCC(c2ccc(OC)cc2)N2CCCCC2)c1 (centres undefined)	?	-8	6047	0	-5	3
O=C(CC1C(=O)NCCN1C(=O)Nc1ccccc1)Nc1cccc(Cl)c1 (centres undefined)	0	4	3464	-2	9	-3
CCC1Oc2ccccc2C(=O)N(Cc2ccccc2F)C1=O (centres undefined)	·	·	·	-6	·	·
COc1ccc(N(CC(=O)Nc2ccccc2C(=O)NCCc2ccccc2)S(C)(=O)=O)cc1OC	1	0	21907*	-11	-2	2
CC(Cc1ccccc1)=NNC(=O)CNC(=O)Cc1ccc(Cl)cc1	·	·	·	-6	·	·
COCCn1c(SCc2nc(-c3ccc4c(c3)OCO4)no2)nc2ccsc2c1=O	·	·	·	-10	·	·
COc1ccc(CNc2oc(-c3cccc4ccccc34)nc2C#N)cc1	-1	-4	19935*	2	1	-3
